# From PubChem BioAssay AID720517 (National Center for Advancing Translational Sciences (NCATS), 2013)
# Records with an inconclusive call do not appear. A number with no mark means an inactive call. Calls follow the shape of the dose curve; as a rule, active = well fitted activation curve with a large enough effect; inconclusive = small, poorly fitted or top-dose-only effect; inactive = flat fitted curve, though single readings scatter.
# Assay: qHTS for Inhibitors of Cell Surface uPA Generation: FP59 Counterscreen for Cherry-picked Compounds; also: 0% is about no effect
# Settings: FP59 anthrax toxin cytotoxicity counterscreen, cells; series mostly up to 115 µM; activity (protection from FP59): at the top concentration
row,Structure (SMILES),activity (protection from FP59) [%]
1,CC(C)(O)C#Cc1ccc(C(=O)N2CCCC(CCC(=O)NCc3ccccc3F)C2)cc1 (centres undefined),-1.3
2,O=C(CSC1=NS(=O)(=O)c2ccccc2N1)Nc1nccs1,-1.26
3,OCC1CCCCN1CC(O)COC(c1ccc(F)cc1)c1ccc(F)cc1 (centres undefined),-1.2
4,O=C(CSc1nncs1)NC(=O)NCc1ccco1,-1.2
5,O=C(O)c1cc(N=Nc2c(O)[nH]c3ccc([N+](=O)[O-])cc23)ccc1Cl,-1.37
6,Cc1nnc2ccc(-c3ccc(NS(=O)(=O)c4ccc(Cl)s4)cc3)nn12,-1.35
7,COc1cc2oc(=O)ccc2cc1[C@H](O)[C@@H](O)C(C)(C)O,-1.29
8,Nc1nc2ccc(Br)cc2o1,-1.38
9,NC(=O)C1CCN(C(=O)c2cccc3ccccc23)CC1,-1.24
10,CC(=O)c1cnc2nc(SCc3cccc(C)c3)nn2c1C,-1.58
11,O=C(N/N=C/c1cccnc1)c1ccccc1[N+](=O)[O-],-1.36
12,CCC(C)Nc1cc(C)nc2ncnn12 (centres undefined),-1.32
13,Cc1ccc(-n2ncc(C(=O)NC3CC3)c2C2CCN(C(=O)OC(C)(C)C)CC2)cc1,-1.39
14,COC(=O)[C@]1(Cc2ccccc2)N[C@H](CN(C)C(=O)Nc2ccccc2)[C@@H]2C(=O)N(Cc3ccccc3)C(=O)[C@@H]21,7.99
15,O=C(O)CCc1nn2c3ccccc3n(CC(=O)O)c2nc1=O,-1.31
16,CCOc1ccccc1C(=O)NC1CCN(CC(=O)Nc2cc(OC)ccc2OC)CC1,-0.0735
17,Cc1oc(-c2ccccc2F)nc1CS(=O)CC(=O)NCc1ccc(F)cc1 (centres undefined),-1.16
18,CC(=O)NC(=S)Nc1ccc([N+](=O)[O-])cc1C,-1.26
19,CC1(C)CC(=O)C=C(c2ccc3ccccc3c2)C1,0.0857
20,CC1=C(C(=O)OCc2ccccc2)C(c2cccc([N+](=O)[O-])c2)NC(=O)N1 (centres undefined),-0.959

row,Structure (SMILES),activity (protection from FP59) [%]
1,CC(=O)Nc1nc2ccccc2[nH]1,-1.4
2,COc1cccc(-n2c(SCC(=O)Nc3cc(C)on3)nc3c([nH]c4ccccc43)c2=O)c1,-1.21
3,Cc1cccc(C)c1NC(=O)c1c(O)c2ccccc2[nH]c1=O,-0.508
4,CC(=O)[C@@]1(O)[C@H](C)CC2C3CC=C4CC(OP(=O)(O)O)CC[C@]4(C)C3CC[C@@]21C (some centres undefined),-1.22
5,Cn1c(SCC(=O)NCCc2ccccc2)ncc(C(=O)Nc2ccc(F)cc2)c1=O,-1.23
6,Cc1ccccc1OCCC(=O)NNC(=O)c1ccccc1F,-1.31
7,CCNC(=S)NNC(=O)c1ccncc1,-1.47
8,O=C(O)CSc1nnc(COc2ccccc2)n1-c1ccccc1,-1.31
9,CCN(CC(=O)NCc1ccc(F)cc1)CC(=O)Nc1ccccc1-c1ccccc1,1.67
10,Clc1ccc(-c2nc3ccccn3c2CN2CCSCC2)cc1,1.45
11,COc1cc(N/C(N)=N/c2nc(C)cc(C)n2)cc(OC)c1,-1.6
12,CCOc1cc(N2CCOCC2)c(OCC)cc1NC(=O)c1[nH]c(C)c(C(C)=O)c1C,-1.34
13,N#Cc1cccc(NC(=O)Cn2cnc(S(=O)(=O)N3CCOCC3)c2)c1,-1.37
14,CCOC(=O)c1c(NC(=O)CC2SC(N)=NC2=O)sc2c1CCC(C)C2 (centres undefined),0.548
15,Cc1cccc(NC(=O)C2CCCN(S(=O)(=O)c3ccc4[nH]c(=O)ccc4c3)C2)c1 (centres undefined),-1.46
16,O=C(Nc1ccnn1C1CCN(CCCC2CCCC2)CC1)c1ccccc1,-1.38
17,O=C(CN(c1ccccc1F)S(=O)(=O)c1ccccc1)Nc1ccc2c(c1)OCCO2,-0.778
18,COC(=O)c1ccc(CN2CCCC(CNC(=O)Cc3ccc(OC)cc3)C2)cc1 (centres undefined),-1.35
19,CC(=O)N1CCN(C(=O)CSc2cc(C)c(Br)cc2C)CC1,-1.27
